The values below come from the supplement of paper PMC10981050.

Where a name gives a salt, the structure may show the parent alone.

For this assay, the system named is MARIMO. Nature of the assay: cell viability relative to vehicle control; higher = less cytotoxic. As to conditions: 10 µM; SRSF2 genotype: SRSF2 P95H/wt. The essentials:
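Screening covered the Selleck bioactive, kinase and epigenetic probe libraries, less identity-inconsistent compounds, on CRISPR-edited mutant clones and isogenic wild-type clones of four leukaemia lines. Cells, at 2000 per well in 50 µL medium, received a single 10 µM acoustically dispensed dose. After 48 h the supernatant was removed and CellTiter-Glo luminescence was read. Viability was analysed in Genedata Screener as percent of the on-plate vehicle control.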
Consider `Cc1nc(N)sc1-c1ccnc(Nc2ccc(N3CCOCC3)cc2)n1`, for which the cell viability turned out to be 40.8%.
In the case of `C=C[C@]1(C)C[C@@H](OC(=O)CSCCN(CC)CC)[C@]2(C)[C@H](C)CC[C@]3(CCC(=O)[C@H]32)[C@@H](C)[C@@H]1O` [Tiamulin], the cell viability was determined as 75.6%.
Next, `C[C@@H]1CC[C@@]2(OC1)O[C@H]1C[C@H]3[C@@H]4CC=C5C[C@@H](O)C[C@@H](O)[C@]5(C)[C@H]4CC[C@]3(C)[C@H]1[C@@H]2C` [Ruscogenin]: 98.9%; `C[C@@H]1O[C@@H](O[C@H]2[C@H](O[C@H]3CC[C@@]4(C)[C@@H](CC[C@]5(C)[C@@H]4CC=C4[C@@H]6CC(C)(C)CC[C@]6(C(=O)O)CC[C@]45C)[C@]3(C)CO)OC[C@H](O[C@@H]3O[C@H](CO)[C@@H](O)[C@H](O)[C@H]3O)[C@@H]2O)[C@H](O)[C@H](O)[C@H]1O` [Pulsatilla saponin D]: 0.46%; `Cc1cc(C#N)cc(C)c1Oc1nc(Nc2ccc(C#N)cc2)nc(N)c1Br` [Etravirine (TMC125)]: 97%.
For the compound `CCCNCC(O)COc1ccccc1C(=O)CCc1ccccc1` (stereo not given) [Propafenone HCl], the cell viability was 66.1%.
The figure for `CN1CCN(Cc2ccc(Nc3ncc(Cl)c(Nc4ccccc4S(=O)(=O)N(C)C)n3)cc2)CC1` is 30.3%.
With `O=C(O)CNC(=O)c1nc(Cl)c2ccccc2c1O`, the cell viability amounted to 80.5%.
Regarding `Cc1cc(C2CCCCC2)n(O)c(=O)c1` [Ciclopirox (Penlac)], the cell viability came out at 14.8%.
`COc1ccc(CCC(=O)Nc2nc3ccc(Cl)cc3s2)cc1OC`: the cell viability is 97.3%.
Next, `COc1ccc(/C=C/c2cc(O)cc(O[C@@H]3O[C@H](CO)[C@@H](O)[C@H](O)[C@H]3O)c2)cc1O` [Rhapontin]: 85.4%; `CC(C)=CCCC(C)(OC1OC(COC2OCC(O)C(O)C2O)C(O)C(O)C1O)C1CCC2(C)C1C(O)CC1C3(C)CCC(OC4OC(CO)C(O)C(O)C4O)C(C)(C)C3CCC12C` (stereo not given) [Gynostemma Extract]: 108%; `CC1(C)CC[C@]2(C(=O)O)[C@H](O)C[C@]3(C)C(=CC[C@@H]4[C@@]5(C)CC[C@H](O)[C@@](C)(C=O)[C@@H]5CC[C@]43C)[C@@H]2C1` [Quillaic acid]: 95%.
`CCN(CC)CCNC(=O)c1c(C)[nH]c(/C=C2\C(=O)Nc3ccc(F)cc32)c1C` [Sunitinib]: the cell viability came to 23.4%.
As to `CCCCCCCCCCCCCCCC(=O)O` [Palmitic acid], the cell viability turned out to be 96.4%.
For `C=CCS[S+]([O-])CC=C` (stereo not given) [Allicin], the cell viability is 96%.
Consider `Cc1ccccc1-c1cc(N2CCN(C)CC2)ncc1N(C)C(=O)C(C)(C)c1cc(C(F)(F)F)cc(C(F)(F)F)c1` [Netupitant], for which the cell viability worked out at 104%.
The figure for `CCCCCCCCCCCCCCCCOc1nc2ccc(C)cc2c(=O)o1` [Cetilistat] is 108%.
As to `C[C@H](CCC(=O)O)[C@H]1CC[C@H]2[C@@H]3[C@H](O)C[C@@H]4C[C@H](O)CC[C@]4(C)[C@H]3C[C@H](O)[C@]12C` [Cholic acid], the cell viability was 91.6%.
For `CCCCC(=O)OCC(=O)[C@H]1[C@H](C)C[C@H]2[C@@H]3C[C@H](F)C4=CC(=O)C=C[C@]4(C)[C@@]3(F)[C@@H](O)C[C@@]21C` [Diflucortolone valerate], the cell viability was determined as 95.1%.
Take `CCn1cc(-c2cccc(C(F)(F)F)c2)c2sc(C(=N)NC3CCS(=O)(=O)CC3)cc2c1=O`: the cell viability stood at 55.8%.
With `Cc1c(CN2CCN(C(=O)[C@H](C)O)CC2)sc2c(N3CCOCC3)nc(-c3cnc(N)nc3)nc12` [Apitolisib (GDC-0980, RG7422)], the cell viability stood at 39.7%.
The figure for `CC[C@H](NC(=O)[C@H](C)NC)C(=O)N1C[C@@H](O)C[C@H]1Cc1c(-c2[nH]c3cc(F)ccc3c2C[C@@H]2C[C@H](O)CN2C(=O)[C@H](CC)NC(=O)[C@H](C)NC)[nH]c2cc(F)ccc12` is 78.6%; for `CC1(C)O[C@H]1COc1c2ccoc2cc2oc(=O)ccc12` [Oxypeucedanin] it is 92.1%.
For `CCCCCCC1CCC(=O)O1` (stereo not given), the cell viability was 97.3%.
On to `CN1[C@@H]2CC[C@H]1C[C@@H](OC(=O)c1c[nH]c3ccccc13)C2` [Tropisetron HCl], for which the cell viability stood at 102%.
As for `CC1(C)[C@@H](O[C@H]2O[C@H](C(=O)O)[C@@H](O)[C@H](O)[C@H]2O[C@@H]2O[C@H](C(=O)O)[C@@H](O)[C@H](O)[C@H]2O)CC[C@]2(C)[C@H]3C(=O)C=C4[C@@H]5C[C@@](C)(C(=O)O)CC[C@]5(C)CC[C@@]4(C)[C@]3(C)CC[C@@H]12` [Ammonium Glycyrrhizate], the cell viability stood at 101%.
The figure for `Cc1cc2c(F)c(Oc3ncnn4cc(OC[C@@H](C)O)c(C)c34)ccc2[nH]1` is 107%; for `CCOc1cc(N2CCC(O)CC2)ccc1Nc1ncc2c(n1)N(C)c1ccccc1C(=O)N2C` it is 73%.
The figure for `CCCc1nn(C)c2c(=O)[nH]c(-c3cc(S(=O)(=O)N4CCN(C)CC4)ccc3OCC)nc12` [Sildenafil citrate] is 106%.
As for `CC(O)C(O)c1cnc2nc(N)[nH]c(=O)c2n1` (stereo not given) [6-Biopterin], the cell viability came to 104%.
In the case of `COc1ccc(-c2ccc3ncc4c(c3c2)n(-c2ccc(N3CCNCC3)c(C(F)(F)F)c2)c(=O)n4C)cn1`, the cell viability was determined as 0.25%.
Turning to `CO/N=C(\C(=O)N[C@@H]1C(=O)N2C(C(=O)O)=C(CSc3nnnn3C)CS[C@H]12)c1csc(N)n1` [Cefmenoxime hydrochloride], the cell viability came to 98.4%.
Consider `COC(=O)Nc1nc2cc(Sc3ccccc3)ccc2[nH]1` [Fenbendazole (Panacur)], for which the cell viability was found to be 27.3%.
With `COc1cc2nccc(Oc3ccc(NC(=O)C4(C(=O)Nc5ccc(F)cc5)CC4)cc3)c2cc1OC`, the cell viability is 69.1%.
Consider `CCCCOc1c(C(=O)c2c(F)cc(C)cc2F)c[nH]c2nncc1-2`, for which the cell viability is 72.6%.
As for `CCCCC(C)(O)C/C=C/[C@H]1[C@H](O)CC(=O)[C@@H]1CCCCCCC(=O)OC` (mixture of isomers) [Misoprostol], the cell viability was determined as 82.6%.
Consider `O=c1sn(-c2cccc3ccccc23)c(=O)n1Cc1ccccc1` [Tideglusib], for which the cell viability came out at 70.7%.
Consider `O=C(COc1ccc(Cl)cc1)NC1CCC(NC(=O)COc2ccc(Cl)cc2)CC1` (stereo not drawn) [ISRIB (trans-isomer)], for which the cell viability was 103%.
On to `CC=C(C)C(=O)O` [Tiglic acid], for which the cell viability came out at 101%.

In general, cell viability refers to a read-out of living cells in per cent, often relative to untreated cells.
